For assay [1], the target named is Transcription factor E2F1 (Homo sapiens) (UniProt Q01094). Briefly: ATG_E2F_CIS: Attagene CIS-FACTORIAL HepG2 Assay for human E2F Transcription Factor 1 (AID 2282935). The settings on record: HepG2 Attagene cis-reporter, E2F reporter RNA transcripts; actives raise or lower the signal. The gist of the method: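 First, HepG2 cells were transfected with reporter transcription units. Next, they were dosed for 24 h. Then RNA was isolated, converted to cDNA, PCR-amplified, FAM-labeled, HpaI-digested and analyzed by capillary electrophoresis.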

Assay [2] can be described thus: ATG_E_Box_CIS: Attagene CIS-FACTORIAL HepG2 Assay for human Enhancer Box (E-box) (AID 2282936). The conditions noted are these: HepG2 E-box cis-reporter transcription, actives raise or lower the signal. The gist of the method:
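Endogenous transcription factor activity was sensed in human HepG2 liver cells through transfected cis-promoter reporter units. After 24 h of dosing, total RNA was reverse-transcribed and reporter cDNA resolved by capillary electrophoresis.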

Assay [3] is described as follows: ATG_M_61_CIS: Attagene CIS-FACTORIAL HepG2 Assay for M61 Transcription Factor (Internal Marker) (AID 2282937). The conditions noted are these: HepG2 Attagene CIS-FACTORIAL M61 internal marker reporter; actives raise or lower the signal. The procedure, abridged: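 Readout is reporter mRNA by RT-PCR, fluorescent primer extension and capillary electrophoresis, with gain or loss fitted relative to DMSO. Transfected HepG2 cells carrying endogenous-TF-driven cis reporters were exposed to chemicals for 24 hours.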

Assay [4] can be described thus: ATG_EGR_CIS: Attagene CIS-FACTORIAL HepG2 Assay for human Early Growth Response 1 (EGR1) (AID 2282938). The conditions noted are these: HepG2 Attagene CIS-FACTORIAL EGR reporter mRNA; actives raise or lower the signal. The procedure, abridged:
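After 24 h compound exposure, RNA from reporter-transfected HepG2 cells was reverse-transcribed, PCR-amplified, fluorescently labelled and resolved by capillary electrophoresis. EGR1 reporter transcript changes, up or down, were fitted against DMSO, reflecting endogenous transcription-factor activity.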

Assay [5] is described as follows: ATG_M_19_CIS: Attagene CIS-FACTORIAL HepG2 Assay for M19 Transcription Factor (Internal Marker) (AID 2282939). The settings on record: HepG2 Attagene CIS-FACTORIAL M19 internal marker reporter; actives raise or lower the signal. The procedure, abridged:
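Readout: fluorescent reporter-transcript fragments by capillary electrophoresis after RT-PCR. Human HepG2 liver cells carried transfected MRTU constructs reporting endogenous transcription-factor activity; exposure 24 h. Gain or loss of signal fitted relative to DMSO.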

A short description of assay [6]: ATG_ERE_CIS: Attagene CIS-FACTORIAL HepG2 Assay for Estrogen Response Element (ERE) (AID 2282940). The conditions noted are these: HepG2 ERE cis-reporter, Attagene RNA transcript; actives raise or lower the signal. The procedure, abridged: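 Readout: reporter mRNA induction by RT-PCR, FAM-labelled primer extension, HpaI digestion and capillary electrophoresis, 24 h after dosing transfected HepG2 cells. Endogenous transcription factors act on cis-element-regulated reporters. Gain or loss fitted against DMSO.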

The nature of assay [7]: ATG_Ets_CIS: Attagene CIS-FACTORIAL HepG2 Assay for human Erythroblast Transformation Specific (ETS) (AID 2282941). The settings on record: HepG2 ETS cis-reporter transcription, actives raise or lower the signal. The procedure, abridged: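 Multiplexed reporter transcript profiling: HepG2, 24 h treatment, total RNA to cDNA, PCR, 6-FAM labelling, HpaI cut, capillary electrophoresis. Gain- or loss-of-signal fitted against DMSO.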

Assay [8] has as its target Hepatocyte nuclear factor 3-beta (Homo sapiens) (UniProt Q9Y261). The assay can be described thus: ATG_FoxA2_CIS: Attagene CIS-FACTORIAL HepG2 Assay for human Forkhead box A2 (FOXA2) (AID 2282942). The settings on record: HepG2 cis-reporter transcription factor activity, 24 h; actives raise or lower the signal. The procedure, abridged: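 Endogenous transcription factor activity is captured via cis-element-driven reporter transcripts in transfected HepG2. Total RNA taken at 24 h post-dosing; labelled RT-PCR products resolved by capillary electrophoresis. Gain or loss fitted versus DMSO.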

The nature of assay [9]: ATG_FoxO_CIS: Attagene CIS-FACTORIAL HepG2 Assay for human Forkhead box O (FoxO) (AID 2282943). The conditions noted are these: HepG2 Attagene cis-reporter, FoxO element, mRNA; actives raise or lower the signal. The procedure, abridged: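 HepG2 cells transiently transfected with cis-promoter-driven multiple reporter transcription units; 24 h after chemical dosing, reporter mRNA quantified by RT-PCR, fluorescent primer extension, HpaI digestion and capillary electrophoresis. Bidirectional fitting versus DMSO baseline.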

A short description of assay [10]: ATG_GATA_CIS: Attagene CIS-FACTORIAL HepG2 Assay for human GATA Binding Protein (AID 2282944). The conditions noted are these: HepG2 GATA cis-element reporter, Attagene multiplex mRNA; actives raise or lower the signal. The gist of the method:
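Read-out: fluorescent reporter mRNA fragments resolved by capillary electrophoresis after RT-PCR. Human liver HepG2 cells carried transiently transfected cis-regulated reporter constructs; chemicals incubated 24 h; gain or loss of signal fitted relative to DMSO.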

Assay [11] in a line: ATG_GLI_CIS: Attagene CIS-FACTORIAL HepG2 Assay for human Zinc Finger Protein GLI1 (AID 2282945). The conditions noted are these: HepG2, Attagene cis-factorial reporter mRNA, GLI element; actives raise or lower the signal. The procedure, abridged: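 HepG2 cells transiently transfected with cis-promoter multiplexed reporter units report endogenous transcription factor activity. After 24 h chemical exposure, reporter mRNA was quantified by RT-PCR, 6-FAM labelling, HpaI digestion and capillary electrophoresis, with bidirectional fitting against DMSO.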

For assay [12], the target named is Bile acid receptor (Homo sapiens) (UniProt Q96RI1). The assay can be described thus: ATG_IR1_CIS: Attagene CIS-FACTORIAL HepG2 Assay for human Nuclear Receptor Subfamily 1 Group H Member 4 (NR1H4), IR1 submotif (AID 2282946). The settings on record: IR1 reporter transcription, actives raise or lower the signal. The gist of the method: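 Readout: reporter transcript levels by RT-PCR with fluorescent capillary electrophoresis, from HepG2 cells transiently transfected with multiplexed cis-regulated reporters and dosed 24 h. Gain- or loss-of-signal fitted versus DMSO negative control.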

A short description of assay [13]: ATG_GRE_CIS: Attagene CIS-FACTORIAL HepG2 Assay for human Glucocorticoid Response Elements (GRE) (AID 2282947). The conditions noted are these: HepG2 GRE cis-reporter, Attagene multiplex mRNA; actives raise or lower the signal. The procedure, abridged: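 Cells (HepG2) bearing transfected cis-promoter reporter transcription units were treated with chemical for 24 hours. Reporter mRNA was measured via RT-PCR with capillary electrophoresis, and activity was fitted in both directions relative to DMSO.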

A short description of assay [14]: ATG_ISRE_CIS: Attagene CIS-FACTORIAL HepG2 Assay for human Interferon Regulatory Factor 1 (IRF1) binding to an Interferon-Stimulated Response Element (ISRE) (AID 2282948). The conditions noted are these: HepG2 ISRE cis-reporter (Attagene), mRNA transcription readout; actives raise or lower the signal. The procedure, abridged:
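Signal reflects induction or loss of ISRE-linked reporter mRNA in transiently transfected HepG2 cells after a 24 h treatment, detected by fluorescent RT-PCR fragments on capillary electrophoresis and normalised to DMSO.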

A short description of assay [15]: ATG_M_32_CIS: Attagene CIS-FACTORIAL HepG2 Assay for M32 Transcription Factor (Internal Marker) (AID 2282949).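 Also: background control marker of the multiplexed CIS panel rather than a real target.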 The settings on record: HepG2 Attagene cis-factorial M32 reporter, mRNA; actives raise or lower the signal. The procedure, abridged:
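HepG2 transfectants (cis-regulated reporter transcription units) dosed 24 h. Reporter mRNA by RT-PCR plus CE, analysed as gain or loss relative to DMSO.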

Assay [16] can be described thus: ATG_M_06_CIS: Attagene CIS-FACTORIAL HepG2 Assay for M06 Transcription Factor (Internal Marker) (AID 2282950). The settings on record: HepG2 Attagene CIS-FACTORIAL M06 internal marker reporter; actives raise or lower the signal. The gist of the method:
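Terse: HepG2, transient MRTU transfection (FuGene 6), 24 h dosing; total RNA, oligo(dT) RT, PCR, FAM label, HpaI cut, capillary electrophoresis; bidirectional fit vs DMSO baseline; background-control endpoint.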

The target in assay [17] is Hypoxia-inducible factor 1-alpha (Homo sapiens) (UniProt Q16665). Briefly: ATG_HIF1a_CIS: Attagene CIS-FACTORIAL HepG2 Assay for human Hypoxia Inducible Factor 1 (HIF1A) (AID 2282951). The conditions noted are these: HepG2 Attagene cis-factorial HIF1a reporter transcription; actives raise or lower the signal. The procedure, abridged: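 Activity is fitted in both directions relative to DMSO. Reporter transcripts are read by RT-PCR, fluorescent primer extension and capillary electrophoresis after 24 h chemical treatment. The cells are HepG2 carrying transiently transfected cis-element-driven reporter units responding to endogenous factors.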

For assay [18], the target named is Hepatocyte nuclear factor 6 (Homo sapiens) (UniProt Q9UBC0). Briefly: ATG_HNF6_CIS: Attagene CIS-FACTORIAL HepG2 Assay for human Hepatocyte Nuclear Factor 6 (HNF6) (AID 2282952). The settings on record: HepG2 Attagene cis-factorial HNF6 reporter transcription; actives raise or lower the signal. The gist of the method: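 Activity values derive from bidirectional fitting against DMSO of reporter mRNA levels, measured by capillary electrophoresis of labelled RT-PCR products from HepG2 cells exposed 24 h.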

Assay [19] has as its target Heat shock factor protein 1 (Homo sapiens) (UniProt Q00613). Briefly: ATG_HSE_CIS: Attagene CIS-FACTORIAL HepG2 Assay for human Heat Shock Transcription Factor 1 (HSE) (AID 2282953). The settings on record: HepG2 HSE cis-reporter, Attagene RNA transcription; actives raise or lower the signal. The gist of the method:
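Read-out: fluorescence of reporter-specific RT-PCR fragments separated by capillary electrophoresis. HepG2 carrying transfected cis-element reporter units; 24 h dosing; activity fitted in both directions relative to DMSO baseline.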

A short description of assay [20]: ATG_MRE_CIS: Attagene CIS-FACTORIAL HepG2 Assay for human Metal Responsive Element (MRE) (AID 2282954). The conditions noted are these: HepG2 MRE cis-reporter transcription, Attagene multiplex; actives raise or lower the signal. The procedure, abridged: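 Cells were transfected with cis-promoter reporter transcription units, then dosed for 24 h. RNA was reverse-transcribed, amplified, fluorescently labelled and resolved by capillary electrophoresis, and activity was fitted in both directions relative to DMSO.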

The values below come from PubChem BioAssay (EPA / NIEHS).

Calls of active or inactive are those of the source. The calls were made as follows: active = hit-call score of the fitted dose curve at least 0.9, where 1 is the maximum; inactive = score below 0.9.

A word on the AC50: it is the concentration giving half of the maximal activity seen.

Sequence of Hepatocyte nuclear factor 3-beta (Homo sapiens) (Q9Y261 whole entry, looked up): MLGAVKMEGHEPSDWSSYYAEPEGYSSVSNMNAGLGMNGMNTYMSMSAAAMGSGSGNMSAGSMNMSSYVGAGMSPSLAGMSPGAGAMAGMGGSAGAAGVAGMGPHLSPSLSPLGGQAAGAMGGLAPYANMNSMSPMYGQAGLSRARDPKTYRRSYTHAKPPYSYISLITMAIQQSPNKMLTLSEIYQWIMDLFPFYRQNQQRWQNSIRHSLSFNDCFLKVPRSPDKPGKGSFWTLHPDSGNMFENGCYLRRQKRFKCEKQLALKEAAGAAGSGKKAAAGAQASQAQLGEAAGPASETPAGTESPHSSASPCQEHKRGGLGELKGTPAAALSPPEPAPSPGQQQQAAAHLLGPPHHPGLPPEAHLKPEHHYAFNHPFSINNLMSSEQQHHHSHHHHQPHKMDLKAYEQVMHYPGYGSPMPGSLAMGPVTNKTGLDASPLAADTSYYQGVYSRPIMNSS
Sequence of Transcription factor E2F1 (Homo sapiens) (Q01094 whole entry, looked up): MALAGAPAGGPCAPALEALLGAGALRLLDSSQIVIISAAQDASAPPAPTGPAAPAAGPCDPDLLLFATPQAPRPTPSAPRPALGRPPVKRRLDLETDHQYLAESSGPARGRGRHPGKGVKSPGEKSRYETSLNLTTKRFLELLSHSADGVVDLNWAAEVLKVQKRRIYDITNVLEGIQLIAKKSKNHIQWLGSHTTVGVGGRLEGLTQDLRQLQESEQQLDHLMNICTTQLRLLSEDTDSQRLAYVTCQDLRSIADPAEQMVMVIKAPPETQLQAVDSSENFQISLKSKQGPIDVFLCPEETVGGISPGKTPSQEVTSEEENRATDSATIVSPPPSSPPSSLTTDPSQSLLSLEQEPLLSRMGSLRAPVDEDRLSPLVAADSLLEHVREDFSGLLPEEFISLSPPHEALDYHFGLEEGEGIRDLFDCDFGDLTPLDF
Sequence of Hypoxia-inducible factor 1-alpha (Homo sapiens) (Q16665 whole entry, looked up): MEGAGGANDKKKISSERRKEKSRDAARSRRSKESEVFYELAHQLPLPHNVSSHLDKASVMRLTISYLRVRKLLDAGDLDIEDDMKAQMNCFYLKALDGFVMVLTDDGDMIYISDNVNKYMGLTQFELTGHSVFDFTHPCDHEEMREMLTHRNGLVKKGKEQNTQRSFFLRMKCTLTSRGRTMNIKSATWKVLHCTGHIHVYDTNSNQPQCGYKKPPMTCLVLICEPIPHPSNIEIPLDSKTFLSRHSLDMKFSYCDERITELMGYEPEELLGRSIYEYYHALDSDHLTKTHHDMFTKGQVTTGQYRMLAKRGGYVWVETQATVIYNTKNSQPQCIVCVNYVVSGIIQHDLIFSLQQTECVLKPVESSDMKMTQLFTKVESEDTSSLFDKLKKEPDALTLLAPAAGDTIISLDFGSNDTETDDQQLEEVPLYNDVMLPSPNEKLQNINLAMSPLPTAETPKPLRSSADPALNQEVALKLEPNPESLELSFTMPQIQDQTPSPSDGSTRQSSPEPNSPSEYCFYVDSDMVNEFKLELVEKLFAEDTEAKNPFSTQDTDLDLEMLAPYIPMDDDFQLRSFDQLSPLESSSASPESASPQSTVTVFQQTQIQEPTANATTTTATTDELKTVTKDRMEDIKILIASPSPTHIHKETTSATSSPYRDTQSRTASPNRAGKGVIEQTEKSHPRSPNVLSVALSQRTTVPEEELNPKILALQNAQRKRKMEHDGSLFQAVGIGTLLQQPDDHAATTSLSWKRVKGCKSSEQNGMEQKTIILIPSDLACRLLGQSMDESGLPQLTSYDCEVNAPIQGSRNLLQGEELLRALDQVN
Sequence of Heat shock factor protein 1 (Homo sapiens) (Q00613 whole entry, looked up, the tested form may be a part): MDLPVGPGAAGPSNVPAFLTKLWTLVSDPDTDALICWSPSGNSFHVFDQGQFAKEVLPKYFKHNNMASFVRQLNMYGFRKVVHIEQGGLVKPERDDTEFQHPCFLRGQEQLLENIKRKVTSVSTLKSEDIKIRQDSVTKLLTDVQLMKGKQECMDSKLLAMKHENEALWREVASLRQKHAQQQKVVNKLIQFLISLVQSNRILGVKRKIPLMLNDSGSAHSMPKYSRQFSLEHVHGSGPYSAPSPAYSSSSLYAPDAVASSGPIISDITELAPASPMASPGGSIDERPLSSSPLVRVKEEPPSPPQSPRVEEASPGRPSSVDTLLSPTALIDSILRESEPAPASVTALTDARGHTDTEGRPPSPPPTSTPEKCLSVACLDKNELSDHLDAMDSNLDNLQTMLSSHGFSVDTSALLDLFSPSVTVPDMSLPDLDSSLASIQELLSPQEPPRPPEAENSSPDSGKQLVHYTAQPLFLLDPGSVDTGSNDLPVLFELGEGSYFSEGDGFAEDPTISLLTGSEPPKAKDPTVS
Sequence of Hepatocyte nuclear factor 6 (Homo sapiens) (Q9UBC0 whole entry, looked up): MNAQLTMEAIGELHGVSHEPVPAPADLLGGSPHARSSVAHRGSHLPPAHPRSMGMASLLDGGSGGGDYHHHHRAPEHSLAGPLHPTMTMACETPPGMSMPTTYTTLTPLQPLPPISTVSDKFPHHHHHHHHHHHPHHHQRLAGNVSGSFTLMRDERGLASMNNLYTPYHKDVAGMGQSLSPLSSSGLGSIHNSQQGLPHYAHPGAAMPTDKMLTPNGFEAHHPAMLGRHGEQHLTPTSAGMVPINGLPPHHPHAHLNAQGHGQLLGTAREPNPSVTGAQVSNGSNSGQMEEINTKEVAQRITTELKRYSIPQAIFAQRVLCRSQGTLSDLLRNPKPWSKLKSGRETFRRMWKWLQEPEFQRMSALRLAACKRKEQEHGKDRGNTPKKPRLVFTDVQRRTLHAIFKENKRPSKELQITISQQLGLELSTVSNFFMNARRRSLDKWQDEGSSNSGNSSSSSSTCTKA
Sequence of Bile acid receptor (Homo sapiens) (Q96RI1 whole entry, looked up): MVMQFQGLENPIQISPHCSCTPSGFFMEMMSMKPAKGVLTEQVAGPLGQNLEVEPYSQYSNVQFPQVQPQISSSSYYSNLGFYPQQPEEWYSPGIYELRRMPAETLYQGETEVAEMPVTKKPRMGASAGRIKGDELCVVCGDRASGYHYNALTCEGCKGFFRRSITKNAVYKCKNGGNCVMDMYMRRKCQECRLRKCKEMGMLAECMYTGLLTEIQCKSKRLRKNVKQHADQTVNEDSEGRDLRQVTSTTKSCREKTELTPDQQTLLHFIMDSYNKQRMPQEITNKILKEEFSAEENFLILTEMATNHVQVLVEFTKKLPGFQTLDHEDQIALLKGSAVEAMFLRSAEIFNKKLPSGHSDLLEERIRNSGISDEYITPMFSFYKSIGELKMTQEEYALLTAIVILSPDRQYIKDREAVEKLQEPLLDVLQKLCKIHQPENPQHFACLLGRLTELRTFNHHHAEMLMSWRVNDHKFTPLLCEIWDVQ

Regarding `CC(C)(C)OOC(C)(C)C`, the compound was classed as inactive in assay [1], in assay [2], in assay [3], in assay [4], in assay [5] and in [6]. Also, the call in [7], in assay [8], in assay [9], in assay [10], in [11] and in assay [12] was inactive. Moreover, the call in assay [13], in assay [14], in assay [15], in assay [16], in assay [17] and in assay [18] was inactive. The outcome in [19] and in assay [20] was inactive.
For the compound `Clc1ccc(Oc2ccccc2)cc1`, the compound was called inactive in assay [1], in assay [2], in assay [3], in [4], in assay [5] and in [7]. The call in assay [8], in assay [9], in [10], in [11], in assay [12] and in assay [13] was inactive. Further, the compound was called inactive in [14], in [15], in assay [16], in assay [17], in assay [18] and in assay [19]. Moreover, the outcome in assay [20] was inactive. Moreover, in assay [6], the AC50 is 88.4 µM (active).
For the compound `CCC(C)(C)c1ccc(O)cc1`, the AC50 in assay [1] was 52.4 µM (active); in assay [6], 2.25 µM (active); in assay [12], 33.4 µM (active); in [17] it was 33.4 µM (active). For the same compound, the outcome in assay [2], in [3], in [4], in [5], in [7] and in assay [8] was inactive. In addition, the compound was called inactive in [9], in assay [10], in assay [11], in [13], in assay [14] and in [15]. The outcome in assay [16], in assay [18], in [19] and in assay [20] was inactive.
As for `O=S1(=O)OCC2C(CO1)C1(Cl)C(Cl)=C(Cl)C2(Cl)C1(Cl)Cl` (stereo not given), the outcome in [1], in assay [3], in assay [5], in [7], in [8] and in [9] was inactive. Moreover, the compound was classed as inactive in assay [10], in assay [12], in assay [13], in [15], in assay [16] and in assay [17]. Besides, the outcome in assay [18] was inactive. Moreover, the AC50 in assay [2] is 26.5 µM (active); in assay [4], 179 µM (active); in assay [6] it was 1.84 µM (active); in assay [11], 186 µM (active); in [14], 100 µM (active); in assay [19], 142 µM (active). For the same compound, the AC50 in assay [20] was 163 µM (active).
